One may read the inhibition as the change of the read-out against control, counted positive when it falls.

Each structure is given as a SMILES string. Among all 1,300 compounds or so, about 750 (58%) were called active. The list shows a part of the results.

Sulfhydryl oxidase 1 (Homo sapiens), sequence (O00391 whole entry, looked up): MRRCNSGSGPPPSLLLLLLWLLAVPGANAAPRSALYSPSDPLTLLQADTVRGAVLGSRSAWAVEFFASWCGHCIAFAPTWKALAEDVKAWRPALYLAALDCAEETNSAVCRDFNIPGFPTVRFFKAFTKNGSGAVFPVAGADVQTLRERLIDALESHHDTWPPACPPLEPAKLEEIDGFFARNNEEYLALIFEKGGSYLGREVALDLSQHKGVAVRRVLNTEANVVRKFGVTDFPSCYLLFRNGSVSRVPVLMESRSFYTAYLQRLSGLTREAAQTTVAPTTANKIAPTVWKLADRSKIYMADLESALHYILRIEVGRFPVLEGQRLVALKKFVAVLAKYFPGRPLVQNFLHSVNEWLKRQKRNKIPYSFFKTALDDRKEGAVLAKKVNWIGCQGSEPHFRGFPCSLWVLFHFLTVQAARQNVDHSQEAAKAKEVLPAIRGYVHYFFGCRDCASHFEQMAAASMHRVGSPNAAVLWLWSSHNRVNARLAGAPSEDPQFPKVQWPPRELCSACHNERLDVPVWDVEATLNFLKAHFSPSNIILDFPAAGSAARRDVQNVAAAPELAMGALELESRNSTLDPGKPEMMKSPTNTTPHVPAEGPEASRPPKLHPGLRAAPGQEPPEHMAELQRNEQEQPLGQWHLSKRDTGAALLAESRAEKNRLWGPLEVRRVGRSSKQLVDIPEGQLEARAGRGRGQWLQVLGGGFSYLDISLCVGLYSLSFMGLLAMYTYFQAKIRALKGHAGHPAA

This experiment has as its target Sulfhydryl oxidase 1 (Homo sapiens) (UniProt O00391). Nature of the experiment: QSOX1 enzyme inhibitors, primary screen, biochemical, ROS-Glo H2O2 luminescence, HTS (AID 1347418). Conditions: recombinant QSOX1, ROS-Glo H2O2 luminescence; at 12.5 µM; active compounds read high; active = any value above zero.
With `O=c1[nH]c2cc([N+](=O)[O-])c([N+](=O)[O-])cc2[nH]c1=O`, the inhibition was 2.2% (active). As for `CCN(CC)C(=O)c1ccc(O)c(OC)c1`, the figure is 6.8% (active).

With `COC(=O)C(N)Cc1ccc(Cl)cc1` (stereo unspecified), the inhibition is 9.7% (active). On to `CC[C@H](NC(=O)c1c(C)c(-c2ccccc2)nc2ccccc12)c1ccccc1`, for which the inhibition was -2% (inactive). Take `CC(C)COC(=O)OCN1C(=O)CN(CCN2CC(=O)N(COC(=O)OCC(C)C)C(=O)C2)CC1=O`: the inhibition is 2.6% (active). The same measure for `CCN1CCCC1CNC(=O)c1cc(S(N)(=O)=O)ccc1OC` (stereo unspecified): 3.2% (active).

In the case of `COC(=O)C1=C(C)NC(C)=C(C(=O)OCCN(C)Cc2ccccc2)C1c1cccc([N+](=O)[O-])c1` (stereo unspecified), the inhibition was -1.6% (inactive). As to `NC(CO)C(=O)NNCc1ccc(O)c(O)c1O` (stereo unspecified), the inhibition is 25.6% (active). The same measure for `CN1C2CCCC1CC(NC(=O)c1nn(C)c3ccccc13)C2` (stereo unspecified): 3% (active); for `CC(=O)N[C@H]1[C@H]([C@H](O)[C@H](O)CO)OC(C(=O)O)=C[C@@H]1O`: 10.4% (active); for `NC(=O)c1ccccc1`: 7.2% (active). As for `CN(C)CCC(c1ccccc1)c1ccccn1` (stereo unspecified), the figure is 1.1% (active); as for `CC(C)C(=O)Nc1ccc([N+](=O)[O-])c(C(F)(F)F)c1`, 6.8% (active). With `NS(=O)(=O)C#Cc1ccccc1`, the inhibition was 0.5% (active). In the case of `CCCCCN(C)CCC(O)(P(=O)(O)O)P(=O)(O)O`, the inhibition is 0.6% (active). On to `Nc1nc(N)c(N=O)c(OCC2CCCCC2)n1`, for which the inhibition is 20.8% (active). The same measure for `N#C/C(=C\c1ccc(O)c(O)c1)C(=O)NCc1ccccc1`: 26.3% (active); for `CC1(C)C(=O)N(CCN2CCC(C(=O)c3ccc(F)cc3)CC2)c2ccccc21`: -1.4% (inactive). The same measure for `Cc1cc(NC2CCCCC2)nc(-n2nc(C)cc2C)n1`: 1.1% (active); for `CN1Cc2c(N)cccc2C(c2ccccc2)C1` (stereo unspecified): 5.3% (active). As for `c1cnc(N2CCN(Cc3ccc4c(c3)OCO4)CC2)nc1`, the figure is -0.2% (inactive); as for `Cn1c(=O)c2[nH]cnc2n(C)c1=O`, 2.2% (active). As to `CNCCCC12CCC(c3ccccc31)c1ccccc12`, the inhibition was -2.7% (inactive). Consider `CCCCNc1ccc(C(=O)OCCN(C)C)cc1`, for which the inhibition is -1.8% (inactive). As for `CC(=O)O[C@]1(C(C)=O)CC[C@H]2[C@@H]3C=C(Cl)C4=CC(=O)[C@@H]5C[C@@H]5[C@]4(C)[C@H]3CC[C@@]21C`, the figure is 6.1% (active); as for `Cc1cccc(C)c1NC(=O)C(C)N` (stereo unspecified), 8% (active); as for `Cc1cc2c(cc1Cl)N(C(=O)Nc1ccc(Oc3cccnc3C)nc1)CC2`, 1.2% (active). For the compound `CC1CN(S(=O)(=O)c2cccc3cnccc23)CCN1` (stereo unspecified), the inhibition was 3% (active). The same measure for `Nc1ncnc2c1ncn2C1CCCC1`: -9.6% (inactive); for `Nc1ncnc2c1nc(Sc1ccc(Cl)cc1)n2C1OC2COP(=O)(O)O[C@@H]2[C@@H]1O` (stereo partly specified): 1.8% (active); for `CCC1C(=O)OCC1Cc1cncn1C` (stereo unspecified): 5.6% (active). As for `CCCOc1ccccc1-c1nc2n[nH]nc2c(=O)[nH]1`, the figure is -3% (inactive). With `O=c1[nH]c(=O)c2nc3ccccc3nc2[nH]1`, the inhibition was 8% (active). In the case of `CC1CNCCN1S(=O)(=O)c1cccc2cnccc12` (stereo unspecified), the inhibition is 10.4% (active). For `O=C1c2ccccc2-c2n[nH]c3cccc1c23`, the inhibition was 12.7% (active). As for `CC(N)C1CCC(C(=O)Nc2ccncc2)CC1` (stereo unspecified), the inhibition is 4.4% (active).

For `c1ccc(C(NCc2cccnc2)(c2ccccc2)c2ccccc2)cc1`, the inhibition is -3.5% (inactive). On to `CCCn1c(=O)c2[nH]c(C3CCCC3)nc2n(CCC)c1=O`, for which the inhibition is 2.3% (active). The same measure for `Nc1ccc(-c2ccc3ccccc3n2)cc1`: 14.6% (active).

`O=C1CCC(N2C(=O)c3ccccc3C2=O)C(=O)N1` (stereo unspecified): the inhibition is -1.8% (inactive).

Turning to `CN1CCN(CC(=O)N2c3ccccc3C(=O)Nc3cccnc32)CC1`, the inhibition is -2.7% (inactive). The same measure for `CN(C)CCCN1c2ccccc2Sc2ccccc21`: 46.3% (active); for `CC1CCN=C(N)S1` (stereo unspecified): -1.8% (inactive). As for `CC1(C)NC(=O)N(c2ccc([N+](=O)[O-])c(C(F)(F)F)c2)C1=O`, the inhibition is -0.4% (inactive).

Turning to `CN(C)CC[C@@H](c1ccc(Cl)cc1)c1ccccn1`, the inhibition was 0% (inactive).

As for `NC(=O)OCC(COC(N)=O)c1ccccc1`, the inhibition is 1.7% (active). As to `Cc1cccc(C)c1OCC(N)C(C)C` (stereo unspecified), the inhibition is 4.5% (active). The same measure for `CC[C@@H](C)[C@H]1O[C@]2(CC[C@@H]1C)C[C@@H]1C[C@@H](C/C=C(\C)[C@@H](O[C@H]3C[C@H](OC)[C@@H](O[C@H]4C[C@H](OC)[C@@H](O)[C@H](C)O4)[C@H](C)O3)[C@@H](C)/C=C/C=C3\CO[C@@H]4[C@H](O)C(C)=C[C@@H](C(=O)O1)[C@]34O)O2`: 1.1% (active); for `Nc1nc2[nH]c(=O)cnc2c(=O)[nH]1`: 2.6% (active); for `CC(=O)[C@H]1CC[C@H]2[C@@H]3CCC4=CC(=O)CC[C@]4(C)[C@H]3CC[C@]12C`: -0.5% (inactive). The same measure for `Cc1ccc2nc(CN(CCN(Cc3nc4ccc(C)cc4[nH]3)Cc3nc4ccc(C)cc4[nH]3)Cc3nc4ccc(C)cc4[nH]3)[nH]c2c1`: -0.7% (inactive); for `CCC1(c2ccccc2)C(=O)NCNC1=O`: 2.4% (active); for `c1ccc2c(c1)CCCC2C1=NCCN1` (stereo unspecified): -3.7% (inactive). As for `C=Cc1c(C)c2cc3[nH]c(cc4nc(cc5nc(cc1[nH]2)C(C)=C5CCC(=O)O)C(CCC(=O)O)=C4C)c(C)c3C=C`, the figure is -1.1% (inactive). As to `NCC(O)C1CCCCCCC1` (stereo unspecified), the inhibition is 11.2% (active). As for `CCCCNc1cc(C(=O)O)cc(S(N)(=O)=O)c1Oc1ccccc1`, the figure is -3.4% (inactive). As to `CCN(CC)CCOC(=O)c1ccc(N)cc1`, the inhibition is -3.4% (inactive). The same measure for `CN(C)CCCN1c2ccccc2CCc2ccccc21`: 11.1% (active).

For `N#CC(=C(\N)Sc1ccccc1N)/C(C#N)=C(/N)Sc1ccccc1N`, the inhibition is 44.1% (active).

`COC(=O)[C@@H]1[C@H]2C[C@H]3c4[nH]c5ccccc5c4CCN3C[C@@H]2CC[C@@H]1O`: the inhibition is 1.4% (active). Regarding `NC12CC3CC(CC(C3)C1)C2`, the inhibition was -0.1% (inactive). As for `CN(C)CCOC(c1ccccc1)c1ccccc1`, the inhibition is 4.3% (active).

Consider `COc1cc(N)c(Cl)cc1C(=O)OCCN1CCCCC1`, for which the inhibition is 0.5% (active). Consider `S=C(Nc1ccccc1)Nc1nccs1`, for which the inhibition is -0.6% (inactive). On to `NO`, for which the inhibition is -19.9% (inactive).

Consider `CN1C[C@H](C(=O)N[C@]2(C)O[C@@]3(O)[C@@H]4CCCN4C(=O)[C@H](Cc4ccccc4)N3C2=O)C[C@@H]2c3cccc4[nH]cc(c34)C[C@H]21`, for which the inhibition was 10% (active).

Regarding `Cc1cnc(C(=O)NCCc2ccc(S(=O)(=O)NC(=O)NC3CCCCC3)cc2)cn1`, the inhibition was 5.4% (active). Turning to `CC(CCc1ccc(O)cc1)NCCc1ccc(O)c(O)c1` (stereo unspecified), the inhibition was 17.1% (active). As for `O=C(Nc1ccc([N+](=O)[O-])cc1Cl)c1cc(Cl)ccc1O`, the figure is 8% (active); as for `CCc1cccc2c3c([nH]c12)C(CC)(CC(=O)O)OCC3` (stereo unspecified), 9.9% (active); as for `COc1ccccc1N1CCN(CCN2C(=O)CC3(CCCC3)CC2=O)CC1`, 17.2% (active). As for `CC1=C(/C=C/C(C)=C/C=C/C(C)=C\C(=O)O)C(C)(C)CCC1`, the inhibition was -3% (inactive). The same measure for `O=C1c2ccccc2C(=O)c2c(NCCc3ccc(O)cc3)ccc(NCCc3ccc(O)cc3)c21`: 11% (active); for `Cc1ccc(S(=O)(=O)NC(=O)NN2CCCCCC2)cc1`: 4.7% (active); for `CCOC(=O)Nc1ccc(NCc2ccc(F)cc2)nc1N`: 9.8% (active). The same measure for `CNCCC(Oc1ccccc1OC)c1ccccc1` (stereo unspecified): -2.5% (inactive); for `O=C(O)C1=CCCN(CCON=C(c2ccccc2)c2ccccc2)C1`: 1.1% (active).

Take `CN1[C@@H](CC(=O)c2ccccc2)CCC[C@H]1C[C@H](O)c1ccccc1`: the inhibition is 4.3% (active). As for `COc1cc(NS(C)(=O)=O)ccc1Nc1c2ccccc2nc2ccccc12`, the figure is 42.7% (active); as for `CC(C(=O)O)c1ccc(CC2CCCC2=O)cc1` (stereo unspecified), 0.1% (active).

`CN(C)C/C=C(/c1ccc(Br)cc1)c1cccnc1`: the inhibition is 2.7% (active).

For the compound `OCCN1CCN(CCCN2c3ccccc3Sc3ccc(Cl)cc32)CC1`, the inhibition was 45.4% (active). The same measure for `Cc1cnc(NC(=O)C2=C(O)c3ccccc3S(=O)(=O)N2C)s1`: 5.4% (active). As for `O=c1[nH]c(=O)n([C@H]2C[C@H](O)[C@@H](CO)O2)cc1/C=C/Br`, the inhibition is -4% (inactive). The same measure for `C[C@](Cc1ccc(O)c(O)c1)(NN)C(=O)O`: 10.8% (active); for `C[C@H]1c2cccc(O)c2C(O)=C2C(=O)[C@]3(O)C(O)=C(C(N)=O)C(=O)[C@@H](N(C)C)[C@@H]3[C@@H](O)[C@@H]21`: -1.5% (inactive). The same measure for `O=C(O)c1ccccc1Nc1cccc(OCc2ccc3ccccc3n2)c1`: 7.4% (active); for `O=c1[nH]c(=O)n([C@H]2C[C@H](O)[C@@H](CO)O2)cc1Br`: 2.6% (active); for `CCCN(CCc1ccccc1)C1CCc2c(O)cccc2C1` (stereo unspecified): -0.3% (inactive).

For `CC(C)(C)NCC(O)COc1nsnc1N1CCOCC1` (stereo unspecified), the inhibition was 3.3% (active). The same measure for `CN[C@H](CC(=O)O)C(=O)O`: 2.3% (active); for `O=C1Cc2cc(CCN3CCN(c4nsc5ccccc45)CC3)c(Cl)cc2N1`: 8.8% (active); for `COc1ccc(CCN(C)CCCC(C#N)(c2ccc(OC)c(OC)c2)C(C)C)cc1OC` (stereo unspecified): -2.4% (inactive). For the compound `N=C(N)c1ccc(OCCCCCOc2ccc(C(=N)N)cc2)cc1`, the inhibition is 1.1% (active). Consider `Oc1ccc(/C=C/c2ccc(/C=C/c3ccc(O)cc3)c(Br)c2)cc1`, for which the inhibition was 1% (active).

Take `COc1cc2c(CCNC(C)=O)c[nH]c2cc1O`: the inhibition is 45.2% (active).

Regarding `COc1cccc(OC)c1OCCNCC1COc2ccccc2O1` (stereo unspecified), the inhibition is 1.9% (active). The same measure for `CCN1/C(=C/C(C)=O)Sc2ccc(OC)cc21`: 10.3% (active); for `O=C(N[C@@H](Cc1ccccc1)C(=O)CCl)OCc1ccccc1`: -6.4% (inactive). As for `NC(N)=NC(=O)c1nc(Cl)c(N)nc1N`, the figure is -2.5% (inactive).

In the case of `CN1CCN(C2=Nc3cc(Cl)ccc3Nc3ccccc32)CC1`, the inhibition is 22.2% (active).

In the case of `Clc1ccc2c(c1)N=C(N1CCNCC1)c1ccccc1N2`, the inhibition was 23.2% (active). As to `CC(C)C[C@H](NC(=O)C1OC1C(=O)O)C(=O)NCCCCN=C(N)N` (stereo partly specified), the inhibition was 10.1% (active). Consider `CC1(C)CCC=[N+]1[O-]`, for which the inhibition was -1.5% (inactive). For the compound `Oc1ccc(O)cc1`, the inhibition is 11.1% (active). Take `Cc1cc(C)c(/C=C2\C(=O)Nc3ccccc32)[nH]1`: the inhibition is 36.3% (active).

For the origin of these results see PubChem BioAssay AID1347418 (Sanford-Burnham Center for Chemical Genomics, 2020).
